For 20 compounds, growth inhibition results are on record in PubChem BioAssay (NCI).

The nature of assay [1]: NCI Yeast Anticancer Drug Screen. Data for the rad50 strain (AID 155).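 Note: 0% = growth of vehicle-only cultures of the same strain.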 As to conditions: S. cerevisiae rad50 strain growth inhibition, active compounds read high; at 50.0 µM unless noted. A digest of the protocol: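 Cells are treated with compound, grown, and their growth is then scored against vehicle-only cultures of the same repair-deficient yeast strain.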
A short description of assay [2]: NCI Yeast Anticancer Drug Screen. Data for the mec2-1 strain (AID 157). The settings on record: S. cerevisiae mec2-1 strain, active compounds read high; at 50.0 µM unless noted. The method in brief:
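Cells of the genetically defined mec2-1 yeast strain are incubated with test compound. Inhibition of growth is calculated against vehicle-treated controls.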

A short description of assay [3]: NCI Yeast Anticancer Drug Screen. Data for the sgs1 mgt1 strain (AID 161).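 Note: 0% = growth of cultures given vehicle only.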 As to conditions: S. cerevisiae sgs1 mgt1 strain, active compounds read high; at 50.0 µM unless noted. A digest of the protocol: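 Test agents were incubated with a DNA-repair-mutant yeast strain. Growth was then read and compared against vehicle-treated controls.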
The nature of assay [4]: NCI Yeast Anticancer Drug Screen. Data for the cln2 rad14 strain (AID 165).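 Note: 0% = growth equal to vehicle treated cultures.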 The settings on record: S. cerevisiae cln2 rad14 strain, active compounds read high; at 50.0 µM unless noted. A digest of the protocol:
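The screen exposed genetically defined yeast (cln2 rad14) to test compounds and scored growth inhibition relative to vehicle-treated controls.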

Assay [5] can be described thus: NCI Yeast Anticancer Drug Screen. Data for the bub3 strain (AID 167). The settings on record: S. cerevisiae bub3 mutant strain, active compounds read high; at 50.0 µM unless noted. A digest of the protocol:
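Part of a panel of yeast mutants defective in DNA damage repair or cell cycle regulation. Each strain is grown with compound, and inhibition is calculated relative to solvent-treated cultures.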

A short description of assay [6]: NCI Yeast Anticancer Drug Screen. Data for the mlh1 rad18 strain (AID 175). The settings on record: S. cerevisiae mlh1 rad18 strain growth inhibition, active compounds read high; at 50.0 µM unless noted. The method in brief:
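Compound-treated yeast growth, normalised to vehicle controls. Strain bears defined DNA repair mutations.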

Each structure is given as a SMILES string. Values joined by “and” are separate entries in the source; they are usually repeats but may differ in a detail not shown here. Equal values may be shown once. This is part of a sample that, as a whole, favours compounds with a hit. Of some 79,000 tested, about 15% had one in any assay. A number with no mark means an inactive call. Active and inactive are the calls of the source. Cut-off read from the data, not from the text of the source: active = growth inhibition above about 70%; inactive = the rest. Where a SMILES comes first, the peptide text is derived from it. The star is where a group is joined. Boc = CC(C)(C)OC(=O)*; OBn = c1ccc(CO*)cc1

Turning to `COc1cccc(C(=O)C2N=NCC2c2ccccc2)c1` (stereo not given), the growth inhibition in assay [1] was -17.4%; in assay [2] it was -5%; in assay [3], 2%; in assay [4], -15.2%; in assay [5], 61.5%; in assay [6], 29.9%.
Regarding `CC(=O)OCCc1cc2ccccc2oc1=O`, the growth inhibition in assay [1] is -9.05%; in assay [2], 23.9%; in assay [3], -16.8%; in assay [4], 8.6%; in assay [5] it was 12.2%; in assay [6], 9.25%.
Turning to `NC(=S)/N=C/c1c(O)c2ccccc2oc1=O`, the growth inhibition in assay [1] is -15.8%; in assay [2], 3.95%; in assay [3] it was -37.5%; in assay [4], 3.5%; in assay [5], -12.7%; in assay [6] it was -35%.
With `CS(=O)(=O)c1nc2[nH]cnc(=S)c2[nH]1`, the growth inhibition is 8% in assay [1]; -8.2% in assay [2]; -3.5% in assay [3]; 10.9% in assay [4]; 20.9% in assay [5]; -7.1% in assay [6].
`CC12C(=C(C#N)C(=N)N1c1ccc(Cl)c(Cl)c1)C=C(O)CC2SCCS(=O)(=O)O` (stereo not given): the growth inhibition in assay [1] was 13.2%; in assay [2] it was 1.4%; in assay [3] it was -1%; in assay [4], 27.4%; in assay [5], -11.4%; in assay [6], 10.8%.
In the case of `CC(C)(CO)CNC(=O)C(C)(C)CO`, the growth inhibition in assay [1] was 7.8%; in assay [2], 14.1%; in assay [3], -5%; in assay [4] it was 21.1%; in assay [5], 16.8%; in assay [6], -4.4%.
Consider `O=C(Nc1cccc2ccccc12)c1ccc(Cl)cc1Cl`, for which the growth inhibition is 4.15% in assay [1]; 14.9% in assay [2]; 21.5% in assay [3]; 1.35% in assay [4]; 8.55% in assay [5]; 4.65% in assay [6].
Take `O=C(O)c1c(-c2nccc3ccccc23)[nH]c(-c2ccccc2)c1S(=O)(=O)O`: the growth inhibition in assay [1] was -23.1%; in assay [2] it was 5.7%; in assay [3], -18.9%; in assay [4] it was -35.3%; in assay [5], -24.4%; in assay [6] it was 21.6%.
In the case of `CC(C)CC(NC(=O)C(Cc1ccccc1)NC(=O)C(Cc1ccccc1)NC(=O)OC(C)(C)C)C(=O)OCc1ccccc1` (stereo not drawn) (Boc-Phe-Phe-Leu-OBn; configuration not given here), the growth inhibition in assay [1] is -3.15%; in assay [2], -10.3%; in assay [3], -5.95%; in assay [4], -7.2%; in assay [5] it was 0.95%; in assay [6], 5.95%.
On to `CC(=O)Oc1cc(OC(C)=O)c2c(OC(C)=O)c3c(OC(C)=O)cc(C)cc3cc2c1`, for which the growth inhibition was 40.5% in assay [1]; 19.8% in assay [2]; 39.5% in assay [3]; 31.6% in assay [4]; 9.3% in assay [5]; 20.1% in assay [6].
Consider `CC(C)(CO)N=Cc1ccccc1O`, for which the growth inhibition in assay [1] was -0.25%; in assay [2], -1.6%; in assay [3], -14.2%; in assay [4], -3.8%; in assay [5] it was -13.3%; in assay [6], 6.35%.
As to `C=CCCC(CCC=C)(C(=O)O)C(=O)O`, the growth inhibition in assay [1] is -7.1%; in assay [2] it was -9.7%; in assay [3] it was -16.7%; in assay [4] it was 6.65%; in assay [5], -20.9%; in assay [6] it was -36.8%.
For `CC1CC(=O)c2c(ccc3c2C(=O)c2cccc(O)c2C3=O)C1` (stereo not given), the growth inhibition in assay [1] is -3.55%; in assay [2] it was -0.45%; in assay [3] it was 40.2%; in assay [4], 24.8%; in assay [5] it was -1.05%; in assay [6], 52.8%.
For the compound `Cc1ccc(/C=C(/c2ccccc2)C(CC(=O)O)C(=O)O)cc1` (stereo not given), the growth inhibition is -4.75% in assay [1]; -11.3% in assay [2]; -6.85% in assay [3]; -44.7% in assay [4]; -6.35% in assay [5]; -14.5% in assay [6].
Regarding `CN(Cc1ccccc1Cl)C(=S)NC1CCCCC1`, the growth inhibition in assay [1] is 62%; in assay [2], 88.8% (active); in assay [3], 86% (active); in assay [4], 34.8%; in assay [5], 81.3% (active); in assay [6], 85.5% (active).
Consider `C[n+]1c(SCC(=O)O)sc2ccccc21`, for which the growth inhibition in assay [1] was -28.8% and 1.2%; in assay [2], -46.3% and 10.1%; in assay [3] it was 3.7% and 19.6%; in assay [4], 14.9% and 6.5%; in assay [5], -26.6% and 34.2%; in assay [6], 5.7% and 22.9%.
Regarding `O=C(Nc1ccc(Cl)cc1Cl)c1cc2nc3ccccc3c(=O)n2c2ccccc12`, the growth inhibition was 29.6% in assay [1]; 13.6% in assay [2]; 12.1% in assay [3]; 7.7% in assay [4]; 17.3% in assay [5]; 30.6% in assay [6].
For the compound `COC(=O)/C(=C(\C)NC(C)=O)c1c(C(=O)OC)[nH]c2ccccc12`, the growth inhibition was -6.85% in assay [1]; -12.5% in assay [2]; -9.15% in assay [3]; 4.15% in assay [4]; -3% in assay [5]; -111% in assay [6].
In the case of `CCCCCCCCCCCCCCCCCC(=O)CBr`, the growth inhibition is 14% in assay [1]; 9.9% in assay [2]; 10.9% in assay [3]; -25.4% in assay [4]; 2.2% in assay [5]; 38.9% in assay [6].
In the case of `COc1ccc(C=NCC(OC)OC)cc1OCc1ccccc1`, the growth inhibition in assay [1] was -14.9%; in assay [2], 7.15%; in assay [3] it was 14%; in assay [4] it was -16.4%; in assay [5], -3.05%; in assay [6] it was 12.4%.
